Only some compounds are listed: those with a hit (about 3.1% of all), similar ones and a draw of the others.
TRb-SRC2 inh: inhibitors of human thyroid hormone receptor beta-SRC2 interaction | Potency, µM (doses to about 106 µM), for inactives: at the highest dose activity change, negative = inhibition, most hits filed as inhibitors | P10828 | TRbeta-SRC2 peptide binding, fluorescence polarization; receptor liganded with 1 µM T3 | actives 0.065% (n = 280,000);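 further: plate controls were bound peptide for no effect and peptide without receptor for full effect; nearly all actives have a fitted effect of over 50% in size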
Target sequence (P10828 whole entry, looked up): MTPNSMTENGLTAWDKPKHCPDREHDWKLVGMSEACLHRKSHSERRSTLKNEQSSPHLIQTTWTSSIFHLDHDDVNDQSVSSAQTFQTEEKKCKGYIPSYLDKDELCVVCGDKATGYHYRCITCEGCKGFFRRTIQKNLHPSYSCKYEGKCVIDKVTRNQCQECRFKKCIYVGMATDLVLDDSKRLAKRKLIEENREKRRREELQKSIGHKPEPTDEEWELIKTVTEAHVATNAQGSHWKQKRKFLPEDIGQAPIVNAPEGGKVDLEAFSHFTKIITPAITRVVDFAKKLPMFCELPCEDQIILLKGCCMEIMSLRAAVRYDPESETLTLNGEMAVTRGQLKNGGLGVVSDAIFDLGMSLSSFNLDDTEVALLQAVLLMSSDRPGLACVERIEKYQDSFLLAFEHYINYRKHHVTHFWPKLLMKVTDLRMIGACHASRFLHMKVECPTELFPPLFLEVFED
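Human TRb ligand-binding domain (0.6 uM) is mixed with 20 nM Texas Red SRC2 peptide and 1 uM T3; after compound addition and 5 hr at ambient temperature, polarization is measured and normalized to unbound and bound controls.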
TexasRed fluor: alters Texas Red total fluorescence, flagging assay interference. TRb/SRC2 Texas Red total fluorescence interference. Potency, µM (doses to about 106 µM), without a hit: at the highest dose fluorescence change, negative = quenching. actives 0.29% (n = 280,000). AID 1479; active means well fitted curve in either direction with a large enough effect; inconclusive means small, poorly fitted or top-dose-only effect
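Human TRβ ligand-binding domain (0.6 uM) and Texas Red SRC2 peptide (20 nM) in Tris buffer with 1 uM T3 and 5% DMSO were incubated with pinned compound for 5 hr at ambient temperature. Total fluorescence was computed as S + 2P (555/632 nm).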
Tau fluor counter: counter-screen for tau fibril formation inhibitors; AID 1463; Potency, µM (titrated, usually from 57.7 µM), without a hit: at the top dose activity change, negative = decrease; actives 0.93% (n = 280,000); tau K18 P301L Alexa594 fluorescence, heparin fibrillization; further: nearly all actives have a fitted effect of over 55% in size
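Human K18 P301L tau (15 uM unlabeled plus 0.24 uM Alexa 594-labeled, final) in 100 mM sodium acetate pH 7 was mixed with compound and 20 uM heparin and incubated 6 hr at 37 C.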
Tau ThT inhib: inhibitors of human tau fibril formation, thioflavin T binding; actives 2.1% (n = 270,000); AID 1460; Potency, µM (titrated, usually from 57.4 µM), for inactives: at the top dose activity, negative = inhibition, usual class: inhibitors; recombinant tau K18 P301L, heparin-induced fibrillization, ThT fluorescence; further: nearly all actives have a fitted effect of over 55% in size
Target sequence (P10636 561-689 P618L limits assumed): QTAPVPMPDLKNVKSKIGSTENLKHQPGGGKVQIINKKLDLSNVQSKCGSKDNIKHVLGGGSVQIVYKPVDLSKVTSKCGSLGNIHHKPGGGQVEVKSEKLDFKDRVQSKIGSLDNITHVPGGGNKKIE
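ThT emission at 510 nm, taken 1 hr after adding 30 uM dye, quantifies aggregates formed when 20 uM heparin acts on human tau K18 P301L for 6 hr at 37 C.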
Tau FP inhib: inhibitors of human tau fibril formation. actives 0.39% (n = 280,000). Potency, µM (top dose mostly 57.7 µM), for the others: at the highest dose activity, negative = inhibition, actives largely listed as inhibitors. AID 1468. K18 P301L tau heparin fibrillization, Alexa594 FP, 6 h; further: nearly all actives have a fitted effect of over 55% in size
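Read-out: fluorescence polarization of Alexa 594-labeled tau (0.24 uM), 555 nm excitation, 632 nm emission. Mixtures held 15 uM unlabeled K18 P301L, compound and 20 uM heparin, pH 7 acetate buffer, incubated 6 hr at 37 C.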
The depositor's hits bear a star; [ ] = another dose, or the depositor's remark. Unless noted, the call rests on the fitted dose curve; in most records, active means well fitted curve in the direction sought with a large enough effect; inconclusive means small, poorly fitted or top-dose-only effect, or another doubt; inactive means no such curve, though single readings can be large; an effect the other way counts as inactive or inconclusive. Unless noted, on the % scale 0 is the no-effect control and ±100 the full control effect; potency means the concentration at half of the fitted maximal effect.

O=C(Cl)c1cc(Cl)cc(Cl)c1 was read as TRb-SRC2 inh 5%[201 µM] and TexasRed fluor -1%[201 µM].
O=C(c1ccccc1)c1ccc2nc(-c3ccco3)c(-c3ccco3)nc2c1 was read as TRb-SRC2 inh 3%, TexasRed fluor -17%, Tau fluor counter inconclusive, Tau ThT inhib 14µM* and Tau FP inhib inconclusive.
CCc1cccc2c(/C=N/NC(=O)c3cccc(S(=O)(=O)Nc4ccccc4Cl)c3)c[nH]c12 was read as TRb-SRC2 inh 4%, TexasRed fluor -1%, Tau fluor counter 11µM*[quencher], Tau ThT inhib 14µM* and Tau FP inhib -8%.
N=C1/C(=C/c2ccc(-c3cccc(C(=O)O)c3)o2)C(=O)N=C2SC=C(c3ccccc3)N12 was read as TRb-SRC2 inh 18%, TexasRed fluor inconclusive, Tau fluor counter -7%, Tau ThT inhib 4.5µM* and Tau FP inhib 15%.
`CCCCN(CC)CCCNC(=O)c1ccc2c(c1)NC(=O)CN2C` gave TRb-SRC2 inh -5%, TexasRed fluor -1%, Tau fluor counter -16%, Tau ThT inhib -16% and Tau FP inhib 0%.
For CC(=O)c1ccc(N2CCN(c3ccc(C(N)=O)cc3[N+](=O)[O-])CC2)cc1 the results were TRb-SRC2 inh -4%, TexasRed fluor -1%, Tau fluor counter 6%, Tau ThT inhib 5% and Tau FP inhib 4%.
Screening Cc1c2ccccc2c(CSC(=N)N)c2ccccc12 returned TRb-SRC2 inh -8%, TexasRed fluor -3%, Tau fluor counter -28%, Tau ThT inhib 13µM* and Tau FP inhib inconclusive.
CCOc1ccc(CNS(=O)(=O)c2ccc(-c3coc(C)n3)cc2)cc1 was read as TRb-SRC2 inh -11%, TexasRed fluor 0.0071µM*[quencher], Tau fluor counter -6%, Tau ThT inhib -3% and Tau FP inhib -6%.
Screening Cc1ccc([N+](=O)[O-])cc1-c1[nH]c(-c2ccc(O)c(O)c2)nc1-c1ccccc1 returned TRb-SRC2 inh 7%, TexasRed fluor -5%, Tau fluor counter 13µM*[quencher], Tau ThT inhib inconclusive and Tau FP inhib 16%.
CN(C)c1ccc(/C=C/C(=O)c2ccccc2)cc1[N+](=O)[O-] was read as TRb-SRC2 inh 9%, TexasRed fluor -7%, Tau fluor counter inconclusive, Tau ThT inhib 10µM* and Tau FP inhib 4%.
Cc1ccc(C)c(CN2C(=O)c3ccccc3S(=O)(=O)c3ccc(C(=O)N4CCc5ccccc54)cc32)c1 was read as TRb-SRC2 inh 1%, TexasRed fluor -7%, Tau fluor counter -6%, Tau ThT inhib -3% and Tau FP inhib -14%.
Screening CCCCCCCCCCCCCCC returned TRb-SRC2 inh 5%[201 µM] and TexasRed fluor -1%[201 µM].
For Cc1oc2ncn(C)c(=O)c2c1C(=O)NC(C)c1ccccc1 (stereo not given) the results were TRb-SRC2 inh -29%, TexasRed fluor 0.28µM*[quencher], Tau fluor counter -10%, Tau ThT inhib -1% and Tau FP inhib -14%.
Cc1[nH]c2ccccc2c(=O)c1C(=O)/C=C/c1ccccc1 was read as TRb-SRC2 inh -3%, TexasRed fluor 0%, Tau fluor counter -3% and Tau FP inhib -10%.
Screening CCCOc1ccc(-c2cccc(NS(=O)(=O)c3cc(OC)ccc3OC)c2)nn1 returned TRb-SRC2 inh -3%, TexasRed fluor -6%, Tau fluor counter -18%, Tau ThT inhib -5% and Tau FP inhib -8%.
Cc1ccc(N2CCN(c3c(CN4CCCC4)c(=O)oc4ccccc34)CC2)c(C)c1 was read as TRb-SRC2 inh 2%, TexasRed fluor -3%, Tau fluor counter -12%, Tau ThT inhib -14% and Tau FP inhib 0%.
`C=CCSc1nnc2nc3[nH]c4c(C)cccc4c3nn12` gave TRb-SRC2 inh 0%, TexasRed fluor -7%, Tau fluor counter -15%, Tau ThT inhib 16µM* and Tau FP inhib 8%.
For Clc1ccc(C[n+]2csc3ccccc32)cc1 the results were TRb-SRC2 inh -9%, TexasRed fluor -1%, Tau fluor counter -12%, Tau ThT inhib 22µM* and Tau FP inhib inconclusive.
Screening Cc1[nH]nc(N)c1-c1ccc(Cl)cc1 returned TRb-SRC2 inh -2%, TexasRed fluor -2%, Tau fluor counter -4%, Tau ThT inhib -1% and Tau FP inhib 0%.
`CSc1ncc(C(=O)NCc2cccc(C)c2)c(-c2ccccc2)n1` gave TRb-SRC2 inh 6%, TexasRed fluor -17%, Tau fluor counter 5%, Tau ThT inhib 4% and Tau FP inhib 2%.
For COc1ccccc1NC(=O)Nc1ccc(-n2ccc(C(F)(F)F)n2)cc1 the results were TRb-SRC2 inh -4%, TexasRed fluor -1%, Tau fluor counter 14µM*[quencher], Tau ThT inhib inconclusive and Tau FP inhib inconclusive.
For COc1cc(/C=N/Nc2ccc(C(F)(F)F)cn2)cc(OC)c1O the results were TRb-SRC2 inh 4%, TexasRed fluor 1%, Tau fluor counter -23%, Tau ThT inhib inconclusive and Tau FP inhib 4%.
Screening CCOc1ccccc1NC(=O)CC1C(=O)NCCN1C(=O)c1ccc(F)cc1 (stereo not given) returned TRb-SRC2 inh -2%, TexasRed fluor -4%, Tau fluor counter -3%, Tau ThT inhib 1% and Tau FP inhib -8%.
For COc1ccc(NC(=O)C2CCCN(S(=O)(=O)c3ccc(F)cc3)C2)cc1 (stereo not given) the results were TRb-SRC2 inh 10%, TexasRed fluor -1%, Tau fluor counter -10%, Tau ThT inhib 5% and Tau FP inhib -4%.
Cc1ccc(/C(C#N)=C\c2ccc(N3CCOCC3)o2)cc1 was read as TRb-SRC2 inh -4%, TexasRed fluor 13%, Tau fluor counter inconclusive, Tau ThT inhib 10µM* and Tau FP inhib inconclusive.
For Cc1ccc2nc(/C(C#N)=C\c3ccc(N4CCOCC4)o3)[nH]c2c1 the results were TRb-SRC2 inh -20%, TexasRed fluor -4%, Tau fluor counter inconclusive, Tau ThT inhib 13µM* and Tau FP inhib inconclusive.
CCOC(=O)c1ccc(NC(=O)CCCc2nc(-c3cc(OC)c(OC)c(OC)c3)no2)cc1 was read as TRb-SRC2 inh 7%, TexasRed fluor -11%, Tau fluor counter inconclusive, Tau ThT inhib -14% and Tau FP inhib -19%.
For O=C1CCCC(O)=C1N=Nc1ccc2c(c1)OCO2 the results were TRb-SRC2 inh 7%, TexasRed fluor -21%, Tau fluor counter -15%, Tau ThT inhib inconclusive and Tau FP inhib 3%.
`Cc1nn(C(=O)c2ccccc2)c(C)c1S(=O)(=O)N1CCOCC1` gave TRb-SRC2 inh 4%, TexasRed fluor -3%, Tau fluor counter 4%, Tau ThT inhib inconclusive and Tau FP inhib 14%.
For COc1cc(/C=N/N=C2/C(=O)Nc3ccccc32)cc(OC)c1O the results were TRb-SRC2 inh 0%[53 µM], TexasRed fluor -6%[53 µM], Tau fluor counter inconclusive, Tau ThT inhib 11µM* and Tau FP inhib inconclusive.
